Laboratory results as given in PubChem BioAssay.
Measured potencies and affinities stand elsewhere. Records with an inconclusive call do not appear. Active and inactive are the calls of the source. Unless noted, no rule for the calls is given here.

Columns and labels:
[1] = RMG-1 ovarian cancer cell viability loss – cherry-pick, dose response (AID 687029;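 active = signal drop whose fitted half-maximal concentration is at most twice the top valid dose, in every test run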;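 also: cells exposed to compound for 96 hours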); conditions: RMG-1 viability, CellTiterGlo ATP luminescence, 96 h; series mostly up to 35 µM
[2] = IOSE-T80 viability loss, PAX8-independent line – cell-based, cherry-pick, selectivity assay for PAX8 inhibitor project, dose response (AID 687032;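 active = fitted half-maximal concentration for viability loss no higher than twice the top valid dose, in every repeat run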;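 also: cells exposed to compound for 96 h before reading; 0% = neutral control wells and -100% = 2 µM mitoxantrone kill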); conditions: CellTiterGlo ATP luminescence, 96 h; series mostly up to 35 µM
[3] = CMV-driven luciferase expression suppression in HEK293 – cell-based, luminescence, dry powder, counter-screen for Pax8 inhibitor project, dose response (AID 743020;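 active = signal-lowering compounds whose fitted half-maximal concentration is at or below twice the top tested dose in every run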;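 also: HEK293 cells stably expressing the CMV luciferase reporter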); conditions: HEK293 CMV-luciferase reporter, SteadyGlo luminescence, 24 h; series mostly up to 35 µM
[4] = general cell-killing toxicity readout – plate reader, dry powder samples, cytotoxicity control for PAX8 inhibitor project, dose response (AID 743021); conditions: cell line, non-specific cytotoxicity counter-screen; series mostly up to 35 µM
[5] = toxicity toward immortalized ovarian surface epithelium – cell-based, plate reader, dry powder samples, cytotoxicity control for PAX8 inhibitor project, dose response (AID 743045); conditions: IOSE-T80 ovarian epithelial cells; series mostly up to 35 µM;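 also: 0% = neutral control median and -100% = positive control median; more negative values mean more cell killing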
[6] = A2780 cell killing – plate reader, dry powder samples, cytotoxicity control, dose response (AID 743046); conditions: A2780 ovarian cancer cytotoxicity; series mostly up to 35 µM;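 also: 0% = neutral control wells and -100% = cytotoxic reference compound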
[7] = OVCAR8 cell viability loss – plate reader, dry powder samples, PAX8 project, dose response (AID 743197); conditions: series mostly up to 35 µM

Measured: activity change, negative = cytotoxicity

COc1ccc(S(=O)(=O)Nc2ccc3c(c2)C(=O)N([C@H](C)CO)C[C@@H](C)[C@@H](CN(C)Cc2ccc(C(F)(F)F)cc2)OCCCC[C@@H](C)O3)cc1
not listed: [6] | [7]
inactive: all other assays above

C[C@@H]1CN([C@@H](C)CO)C(=O)Cc2cc(NS(=O)(=O)c3ccc(F)cc3)ccc2O[C@H]1CN(C)Cc1ccc(Cl)c(Cl)c1
not listed: [6] | [7]
inactive: all other assays above

O=C(c1cc(-c2cccs2)on1)N1CCN(C(c2ccccc2)c2ccccc2)CC1
not listed: [7]
inactive: all other assays above

Cc1ccc(S(=O)(=O)Nc2ccc3c(c2)C(=O)N([C@@H](C)CO)C[C@H](C)[C@@H](CN(C)Cc2ccc(C(F)(F)F)cc2)OCCCC[C@H](C)O3)cc1
not listed: [6] | [7]
inactive: all other assays above

C[C@@H]1CN([C@H](C)CO)C(=O)c2cc(NC(=O)CCC(F)(F)F)ccc2O[C@@H](C)CCCCO[C@@H]1CN(C)Cc1ccc(Cl)c(Cl)c1
not listed: [6] | [7]
inactive: all other assays above

C[C@H]1CCCCO[C@H](CN(C)Cc2ccc(C(F)(F)F)cc2)[C@@H](C)CN([C@@H](C)CO)C(=O)c2cc(NC(=O)Cc3ccccc3)ccc2O1
not listed: [7]
inactive: all other assays above

C[C@H]1CCCCO[C@@H](CN(C)Cc2ccc(C(F)(F)F)cc2)[C@@H](C)CN([C@@H](C)CO)C(=O)c2cc(NS(=O)(=O)c3ccc(F)cc3)ccc2O1
not listed: [7]
inactive: all other assays above

COc1cccc(-c2ccc3c(c2)[C@@H]2[C@@H](CCN2S(=O)(=O)c2ccccc2OC)[C@H](CO)N3C)c1
not listed: [7]
inactive: all other assays above

C[C@@H]1CCCCO[C@@H](CN(C)Cc2ccccc2)[C@H](C)CN([C@@H](C)CO)C(=O)c2cc(NC(=O)Nc3ccc(C(F)(F)F)cc3)ccc2O1
not listed: [6] | [7]
inactive: all other assays above

C[C@@H]1CN([C@H](C)CO)C(=O)c2cc(NC(=O)Nc3ccc(C(F)(F)F)cc3)ccc2O[C@@H](C)CCCCO[C@H]1CN(C)C(=O)Nc1ccc(C(F)(F)F)cc1
not listed: [6] | [7]
inactive: all other assays above

C[C@@H]1CN([C@@H](C)CO)C(=O)c2cc(NC(=O)Nc3ccc(C(F)(F)F)cc3)ccc2O[C@@H](C)CCCCO[C@H]1CN(C)Cc1ccncc1
not listed: [7]
inactive: all other assays above

C[C@@H]1CN([C@H](C)CO)C(=O)c2c(c3ccccc3n2C)-c2ccccc2CO[C@H]1CN(C)S(=O)(=O)c1ccc(C(F)(F)F)cc1
not listed: [6] | [7]
inactive: all other assays above

COc1ccc(S(=O)(=O)Nc2ccc3c(c2)C(=O)N([C@H](C)CO)C[C@@H](C)[C@H](CN(C)S(=O)(=O)c2ccc(Cl)cc2)OCCCC[C@H](C)O3)cc1
not listed: [7]
inactive: all other assays above

COc1ccccc1S(=O)(=O)N(C)C[C@H]1Oc2cc(C#CCC3CCCC3)ccc2S(=O)(=O)N([C@H](C)CO)C[C@H]1C
not listed: [6] | [7]
inactive: all other assays above

C[C@@H]1CN([C@H](C)CO)C(=O)c2cc(NC(=O)Nc3ccc(C(F)(F)F)cc3)ccc2O[C@@H](C)CCCCO[C@@H]1CN(C)Cc1ccc2c(c1)OCO2
not listed: [7]
inactive: all other assays above

C[C@@H]1CCCCO[C@@H](CN(C)Cc2ccc3c(c2)OCO3)[C@@H](C)CN([C@@H](C)CO)C(=O)c2cc(NC(=O)Nc3ccc(C(F)(F)F)cc3)ccc2O1
not listed: [7]
inactive: all other assays above

C[C@@H]1CCCCO[C@@H](CN(C)Cc2ccc(C(F)(F)F)cc2)[C@H](C)CN([C@H](C)CO)C(=O)c2cc(NS(=O)(=O)c3ccc(F)cc3)ccc2O1
not listed: [6] | [7]
inactive: all other assays above

CCCC#Cc1ccc([C@H]2[C@@H](CO)N3CCCCN(S(=O)(=O)Cc4ccccc4)C[C@H]23)cc1
not listed: [7]
inactive: all other assays above

COc1cccc(-c2ccc3c(c2)[C@H]2[C@H](CCN2S(=O)(=O)c2ccccc2OC)[C@@H](CO)N3C)c1
not listed: [7]
inactive: all other assays above

O=C1CN(S(=O)(=O)Cc2ccccc2)C[C@@H]2[C@@H](c3ccc(C#CC4CC4)cc3)[C@@H](CO)N12
inactive: [1] | [2] | [3] | [4] | [5] | [6] 19% [at 8 µM]

Cc1cccc(S(=O)(=O)N2CCCCN3[C@H](CO)[C@H](c4ccc(C#C[C@H](C)O)cc4)[C@H]3C2)c1
not listed: [7]
inactive: all other assays above

COc1ccc(-c2ccc3c(c2)[C@@H]2[C@@H](CCN2C(=O)C2CCCCC2)[C@H](CO)N3C)cc1
not listed: [6] | [7]
inactive: all other assays above

COc1ccc2c3c(n(C)c2c1)[C@H](CO)N(C(=O)Nc1ccc(F)cc1)CC31CCN(C(=O)c2ccc3c(c2)OCO3)CC1
not listed: [6] | [7]
inactive: all other assays above

Cc1ccc(S(=O)(=O)Nc2ccc3c(c2)C(=O)N([C@@H](C)CO)C[C@H](C)[C@@H](CN(C)Cc2ccc(C(F)(F)F)cc2)OCCCC[C@@H](C)O3)cc1
not listed: [7]
inactive: all other assays above

C[C@H](CO)N1C[C@H](C)[C@@H](CN(C)Cc2ccc(-c3ccccc3)cc2)Oc2ccc(NS(=O)(=O)c3ccc(F)cc3)cc2CC1=O
not listed: [7]
inactive: all other assays above

C[C@@H]1CN([C@H](C)CO)C(=O)c2cc(NC(=O)Nc3ccc(C(F)(F)F)cc3)ccc2O[C@@H](C)CCCCO[C@H]1CN(C)C(=O)c1ccccc1
not listed: [5] | [7]
inactive: all other assays above

COc1ccccc1NC(=O)N1CCCCN2[C@@H](CO)[C@@H](c3ccc(-c4cccc(C)c4)cc3)[C@@H]2C1
not listed: [5] | [7]
inactive: all other assays above

O=C(C[C@H]1C[C@@H]2c3cc(NC(=O)Nc4ccc(C(F)(F)F)cc4)ccc3O[C@@H]2[C@@H](CO)O1)NCc1ccc(Cl)cc1
inactive: all assays above

CCc1ccc(/C=C2\SC(=S)N(CCCC(=O)N(CCO)c3ccccc3)C2=O)cc1
not listed: [7]
inactive: all other assays above

C[C@@H]1CN([C@@H](C)CO)C(=O)Cc2cc(NC(=O)CCC(F)(F)F)ccc2O[C@H]1CN(C)Cc1ccc(Oc2ccccc2)cc1
inactive: all assays above

C[C@H]1CCCCO[C@@H](CN(C)Cc2ccc(C(F)(F)F)cc2)[C@@H](C)CN([C@@H](C)CO)C(=O)c2cc(NS(=O)(=O)c3ccccc3)ccc2O1
not listed: [7]
inactive: all other assays above

Cc1noc(C)c1S(=O)(=O)Nc1ccc2c(c1)C(=O)N([C@H](C)CO)C[C@@H](C)[C@@H](CN(C)Cc1ccc(C(F)(F)F)cc1)OCCCC[C@H](C)O2
not listed: [7]
inactive: all other assays above

COc1ccccc1S(=O)(=O)N(C)C[C@H]1Oc2cc(C#CCC3CCCC3)ccc2S(=O)(=O)N([C@@H](C)CO)C[C@@H]1C
not listed: [6]
inactive: all other assays above

O=C(c1ccccc1F)N1CC(=O)N2[C@@H](CO)[C@@H](c3ccc(C#Cc4ccc(F)cc4)cc3)[C@@H]2C1
not listed: [7]
inactive: all other assays above

C[C@@H]1CCCCO[C@@H](CN(C)Cc2ccc(C(F)(F)F)cc2)[C@H](C)CN([C@@H](C)CO)C(=O)c2cc(NC(=O)Cc3ccccc3)ccc2O1
not listed: [7]
inactive: all other assays above

O=C(Nc1ccccc1F)N1CCCCN2[C@@H](CO)[C@@H](c3ccc(/C=C/c4ccccc4)cc3)[C@@H]2C1
inactive: all assays above

Cc1ccccc1S(=O)(=O)N1C[C@@H]2N[C@H](C1)C2c1ccc(-c2cccc(C#N)c2)cc1 (stereo partly specified)
not listed: [5] | [7]
inactive: all other assays above

C[C@@H]1CN([C@@H](C)CO)S(=O)(=O)c2ccc(C#C[C@@H](C)O)cc2O[C@H]1CN(C)Cc1ccc(-c2ccccc2)cc1
inactive: all assays above

C[C@H](CO)N1C[C@H](C)[C@H](CN(C)Cc2ccc(C(F)(F)F)cc2)OCCCC[C@H](C)Oc2ccc(NC(=O)Nc3ccc4c(c3)OCO4)cc2C1=O
inactive: all assays above

C[C@@H]1CN([C@@H](C)CO)C(=O)Cc2cc(NS(=O)(=O)c3ccc(F)cc3)ccc2O[C@H]1CN(C)Cc1ccc(C(F)(F)F)cc1
not listed: [7]
inactive: all other assays above

O=C(C[C@@H]1C[C@H]2c3cc(NS(=O)(=O)c4ccc(F)cc4)ccc3O[C@H]2[C@H](CO)O1)NCc1ccc(Cl)cc1
not listed: [5] | [7]
inactive: all other assays above

O=C(NC1CCCCC1)N1C[C@@H]2N[C@H](C1)C2c1ccc(-c2ccc(F)cc2)cc1 (stereo partly specified)
not listed: [5] | [7]
inactive: all other assays above

Cc1ccc(S(=O)(=O)Nc2ccc3c(c2)C(=O)N([C@H](C)CO)C[C@@H](C)[C@@H](CN(C)Cc2ccc(C(F)(F)F)cc2)OCCCC[C@@H](C)O3)cc1
not listed: [5] | [7]
inactive: all other assays above
